# Source: PubChem (several laboratories)
# Most compounds without a hit are left out; they make up all but 2.7% or so of the library.
# CendR NRP1 mod – NRP-1/CendR interaction modulation | 0.85% of 360,000 active | O14786 | FAM-RPARPAR peptide binding to NRP-1, fluorescence polarization | AID 602438 | inhibition, % at 25 µM;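 active = inhibition or corrected inhibition above about 18%, plus a signal ratio from 0.5 to 1.5, limit read from the data, passing the limit was not always enough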
# F508del corr – correctors of CFTR F508del function in bronchial epithelial cells; CFBE cells, YFP halide quenching; stimulated with forskolin plus potentiator P3; % fluorescence drop versus neutral controls; activity (quench increase), % at 7.58 µM; 0.36% of 350,000 active; AID 720511;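 active = mean added fluorescence quench of at least 8% versus neutral control, with both replicates also reaching 8%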;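 note: cells transiently co-express mutant CFTR-F508del with the halide-sensitive YFP; corrector assay measuring rescue of mutant channel to the surface after 24 h compound exposure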
# SKN-1 block – blocks SKN-1 activity in C. elegans | inhibition, % at 21.8 µM | C. elegans VP596 Pgst-4::GFP/RFP ratio, acrylamide-induced, 24 h | 0.49% of 360,000 active;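 active = interference check ratio from 0.5 to 1.5 plus GFP to RFP signal ratio inhibition reaching or exceeding a fixed threshold, cut at about 30% in these data, passing the limit was not always enough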
# ATG4B inhibitor – ATG4B (human) cysteine protease inhibition; 0.51% of 340,000 active; ATG4B cleavage of LC3-PLA2, NBD-HPC fluorescence, 1 h; inhibition, % at 8.33 µM; Q9Y4P1; in the data active = inhibition above about 40%
# Target sequence (Q9Y4P1 whole entry, looked up): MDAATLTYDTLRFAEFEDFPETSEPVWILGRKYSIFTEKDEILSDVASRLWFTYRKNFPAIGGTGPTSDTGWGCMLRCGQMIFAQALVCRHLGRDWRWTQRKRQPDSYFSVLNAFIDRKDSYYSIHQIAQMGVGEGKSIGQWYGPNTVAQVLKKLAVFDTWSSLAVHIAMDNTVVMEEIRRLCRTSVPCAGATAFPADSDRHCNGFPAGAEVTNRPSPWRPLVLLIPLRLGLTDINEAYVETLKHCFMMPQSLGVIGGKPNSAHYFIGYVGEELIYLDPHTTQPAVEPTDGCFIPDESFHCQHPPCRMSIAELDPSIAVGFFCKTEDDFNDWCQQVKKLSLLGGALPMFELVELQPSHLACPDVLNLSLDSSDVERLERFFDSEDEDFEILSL
# MPTP inh – inhibitors of mitochondrial permeability transition pore; isolated mouse mitochondria, Ca2+ swelling absorbance, 30 min; inhibition, % at 10 µM; 1.4% of 360,000 active;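 active = inhibition of 50% or more, scaled per plate between neutral and stimulator controls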;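 note: 0% = DMSO wells given calcium and 100% = 1 mM EGTA wells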
# Rh123 counter – mitochondrial membrane potential, counter-screen | shares compounds with MPTP inh | 78% of 5,000 active | inhibition, % at 10 µM | isolated mitochondria, Rhodamine 123 fluorescence; in the data active = inhibition above about 22%;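 note: 0% = DMSO vehicle and 100% = positive control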
# MPTP swell DR – dose response confirmation of mitochondrial permeability transition pore inhibitors; AID 651561; isolated mitochondria swelling, absorbance; IC50, µM; shares compounds with MPTP inh; 58% of 780 active; in the data active = IC50 below about 20 µM
# MPTP cs DR – MPTP inhibitor counter-screen activity, dose response. IC50, µM. 49% of 780 active. isolated mitochondria counterscreen, fluorescence read-out. AID 651564. shares compounds with MPTP inh; in the data active = IC50 below about 80 µM
# Active calls of the source: *; nt = not tested or not shown.
SMILES,CendR NRP1 mod,F508del corr,SKN-1 block,ATG4B inhibitor,MPTP inh,Rh123 counter,others
CCC1CCCCN1CCN1C(=O)C2C(C(=O)Nc3cccc(OC)c3)C3C=CC2(O3)C1C(=O)NC1CCCCC1 (stereo not given),13,-2,5,-5,0,nt,
OC[C@H]1[C@@H](c2ccc(-c3cccnc3)cc2)[C@H]2CN(CC3CC3)CCCCN21,nt,1,nt,nt,nt,nt,
Cc1onc(-c2ccccc2)c1C(=O)NNC(=S)NC(=O)c1ccc(Br)cc1,6,-1,22,-1,68*,29*,
CCOC(=O)c1c(O)c2cc(Cl)ccc2n(CC)c1=O,-5,0,5,3,1,nt,
CCCC#Cc1cnc2c(c1)C(=O)N([C@@H](C)CO)C[C@@H](C)[C@H](CN(C)C(=O)Cc1ccncc1)O2,nt,-2,nt,nt,nt,nt,
COc1ccc(-c2cn(Cc3ccc(C(=O)NCc4ccc(C)cc4)cc3)c(C(C)N)n2)cc1 (stereo not given),16,2,-5,-12,75*,-20,MPTP swell DR=10*;MPTP cs DR=>80
CC(=O)c1cccc(NC(=O)Nc2cnn(Cc3ccc(Cl)cc3Cl)c2)c1,-2,nt,8,15,73*,71*,
CC(CNC(=O)c1cc(COc2ccc3ncccc3c2)on1)c1ccccc1 (stereo not given),9,2,12,3,99*,102*,
CSCCC(NC(=O)c1ccc(Cl)cc1)C(=O)OCC(C)=O (stereo not given),-1,-2,3,9,0,nt,
CC1CCN(CCNC(=O)c2ccc3c(=O)n(Cc4ccc(Cl)cc4)c(=S)[nH]c3c2)CC1,-16,nt,10,-3,90*,-18,
Cc1cccc(C)c1NC(=O)CSc1nc(-c2ccco2)cc(C(F)(F)F)n1,-4,0,4,12,1,nt,
CN1CCN(c2ccc(-c3cccc(NC(=O)COc4ccc(Cl)cc4Cl)c3)nn2)CC1,-7,-3,-4,-4,74*,-16,MPTP swell DR=19*;MPTP cs DR=>80
COc1cccc(COc2cc3ccccc3nc2C)c1,-6,nt,45*,-7,97*,94*,
Cc1ccc(-c2noc(CCC(=O)Nc3ccc4c(c3)OCO4)n2)cc1,9,nt,-26,-2,52*,26*,
COc1ccc(-c2noc(CSc3nc(N)cc(=O)[nH]3)n2)cc1,7,1,-1,-2,74*,45*,
CC(=O)c1ccc(NC(=S)NCc2ccc(Cl)cc2Cl)cc1,2,0,8,11,95*,94*,
CCC(=O)Nc1ccc2c(c1)OC[C@@H](C)N(C(=O)CN(C)C)C[C@@H](C)[C@H](OC)CN(C)C2=O,nt,1,nt,nt,nt,nt,
CCC(=O)N1CC2(CCN(Cc3ccccc3Cl)CC2)c2c([nH]c3cc(OC)ccc23)[C@@H]1CO,nt,1,nt,nt,nt,nt,
Cc1ccc(S(=O)(=O)Nc2ccc3c(c2)C(=O)N([C@@H](C)CO)C[C@@H](C)[C@H](CN(C)S(=O)(=O)c2ccc(Cl)cc2)O3)cc1,nt,0,nt,nt,nt,nt,
C[C@H]1CN([C@@H](C)CO)C(=O)c2cc(C3=CCCCC3)cnc2O[C@H]1CN(C)C(=O)Nc1ccc(F)cc1,nt,-1,nt,nt,nt,nt,
CC(C)CNC(=S)N1CCC(c2nc(-c3ccc(F)cc3)no2)CC1,-2,3,10,-1,95*,94*,
Cc1nc2c(-c3ccccc3)c(C)[nH]n2c(=O)c1Cc1ccccc1,-4,-1,3,-5,-1,nt,
O=C(COc1ccc(Cl)cc1Cl)N1CCN(C(=O)c2ccco2)CC1,4,-1,12,-19,2,nt,
COc1ccccc1-c1noc(-c2cccs2)n1,-3,-4,19,5,-1,nt,
COc1ccc(CC(=O)Nc2cccc(S(=O)(=O)N3CCCCCC3)c2)cc1OC,-5,nt,9,-4,87*,81*,
SMILES,CendR NRP1 mod,F508del corr,SKN-1 block,ATG4B inhibitor,MPTP inh,Rh123 counter,others
Cc1cc(C)cc(NC(=O)Nc2ccccc2N2CCCCC2)c1,17,-1,6,-4,63*,61*,
CCS(=O)(=O)N(C)C[C@@H]1N[C@H](CO)[C@@H]1c1ccc(C#CC(C)C)cc1,nt,-2,nt,nt,nt,nt,
O=C(N[C@@H]1C=C[C@H](CC(=O)N2CCc3ccccc3C2)O[C@H]1CO)C1CCC1,nt,-1,nt,nt,nt,nt,
CN(Cc1cccnc1)C(=O)c1cc(COc2ccc3c(c2)CCCC3)on1,4,-3,-11,-6,67*,85*,
Cc1ccccc1-c1cnc2c(c1)C(=O)N([C@H](C)CO)C[C@@H](C)[C@@H](CN(C)C(=O)c1ccc(F)cc1)O2,nt,0,nt,nt,nt,nt,
Cc1ccc(N=C2NC(=O)/C(=C/C=C/c3ccco3)S2)cc1,-59,nt,-1,31,3,nt,
CCSc1nnc(NC(=O)C(CC)(C(F)(F)F)C(F)(F)F)s1,-9,nt,12,1,54*,106*,
CCCCCCCCC(=O)NC(NC(=S)N1CCOCC1)C(Cl)(Cl)Cl (stereo not given),3,nt,18,1,88*,86*,
O=C(Nc1cccc(C(F)(F)F)c1)NC1CCCCC1,1,nt,10,36,93*,119*,
O=C(CN(c1cccc(C(F)(F)F)c1)S(=O)(=O)c1ccc(Cl)c([N+](=O)[O-])c1)NCc1ccc(F)cc1,-5,nt,9,40,74*,67*,
CN1CC(c2ccccc2Cl)C2(COc3ccccc3C2=O)C12C(=O)Nc1ccccc12 (stereo not given),10,nt,-9,2,8,nt,
COc1ccc(C)cc1NC(=O)c1ccccc1NS(=O)(=O)c1ccc(Cl)s1,-14,2,16,-9,88*,61*,
C[C@H]1CN([C@@H](C)CO)C(=O)Cc2cc(NC(=O)Nc3cccc4ccccc34)ccc2O[C@@H]1CN(C)C(=O)NC1CCCCC1,nt,-2,nt,nt,nt,nt,
C[C@H]1CN([C@@H](C)CO)C(=O)c2cc(C#CCN(C)C)cnc2O[C@@H]1CN(C)S(C)(=O)=O,nt,-3,nt,nt,nt,nt,
CSc1cccc(NC(=O)/C=C/c2ccccc2)c1,-6,nt,14,4,52*,53*,
CC(=O)Cc1nsc(NC(=O)c2ccc(-c3ccc(Cl)cc3Cl)o2)n1,2,nt,-9,4,54*,38*,
Cc1nn(-c2ccccc2)c(Cl)c1C(=O)NC1CCCCC1,0,-2,10,-2,-1,nt,
CN1CCN(C(=O)c2ccc3c(=O)n(Cc4ccc(Cl)cc4)c(=S)[nH]c3c2)CC1,-10,nt,4,36,93*,-13,MPTP swell DR=18*;MPTP cs DR=>80
CCCNC(=O)N1CC2(CCN(S(C)(=O)=O)CC2)c2c(n(C)c3cc(OC)ccc23)[C@H]1CO,nt,2,nt,nt,nt,nt,
